According to the supplement of paper PMC6555819:

Test system: RARa homodimer (NR concentration 270 nM)
Assay: PBM binding z-score (relative to random genomic background probes); higher = stronger binding; sequences stand for … in GC…GCGATTGACAGCGTAGAATGAAGG
Outline: (§1)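 Each nuclear receptor dimer, without ligand, was incubated for 1 h on custom Agilent 4×180K protein-binding microarrays. Binding was detected with antibodies against each partner (one per run), and scanned fluorescence was regression-normalized. The binding z-scores are referenced to random human genomic background probes.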

Row | Sequence | PBM binding z-score
1 | CGTACTAGGTCAAGGACAGTGAATCTCCGCACGC | 1.16
2 | AGAATGAGGTTATACGTAGATCAGGGAAGAAAGT | 0.738
3 | CCTTACGGGTCACTGACACGTTATAGCATTTGGA | 0.948
4 | CGAACTATGTCATTGACAGGACAGTGAATAGTAA | 0.439
5 | AGAACGAGGGCAATGAATTGATAGCACGGGTGGC | 0.175
6 | TCTTGTAGATCAAAGGTTAAGGAAGCCGAAGCCT | 0.593
7 | GCTCACGGGTCAAAGGTTATAGCATGAATAGAAT | 0.284
8 | ATCTCTAGGTAACAAGTTCTGTGAAAGAGAGGAC | 0.681
9 | GCTCGGAGGACAAGGTCAGAACTTTGTCCGTAGA | -0.812
10 | CCTTACGGATCACTGACAGGTTATAGCATTTGGA | 1.14
11 | ATACCAAGGTGATCGTGAGGTCGTTGGTACTAAC | -0.116
12 | ATCTCTAGGTAACAAGTTCAGTGACAGAGAGGAC | 1.47
13 | TAGCCTAGGTCATTTAGGGGCCAGTATAGAAAGC | -0.429
14 | CGTCCAAGGTCAATGCTAGTTCAGTGAAAGCATT | 0.972
15 | CCTACTGGGGCAAAAAGGTCATTGATGCCGATAA | 2.82
16 | ACAGACAGGTGAGTGAAGGTAACTAAGCTGGACG | 0.112
17 | CAAACTAGGTCAAGTTCAAAGTCGGTTTGTGCCA | 1.55
18 | CAAACTAGGTCAAGAGGTCATAGTCCGCTTCCCG | 2.36
19 | ACAGACAGTTGATGAAGGTAACTCAGGCTATCAT | 0.632
20 | ATCTCTAGGTAAAGATGGTTCAGTGAATGCAAAT | 0.88

Row | Sequence | PBM binding z-score
21 | TCTAACAGGCCAGAGGGTCACTCAAGAGGTACGG | -0.0287
22 | TCTGGCAGGCCAGAGGGTCACTCAAGAGGTACGG | -0.717
23 | ACGGACAGGTGAGTGAAGGTAACTCAGCTGGACG | -0.21
24 | CCTACTGTGCCACGAAAGGTCATTGATTCAGTGA | 1.63
25 | ATCGAAAGGCCGAGGTGAGTATAGAGAAAGGGAA | -0.273
26 | ATCGAAAGGTCGAGGTGCGTATAGAGAAAGGGAA | 0.4
27 | ACTATTAGTTGAGACGAGGGGAACCGATAGGTTG | 0.237
28 | TCTATTAGTTGATTAGGTCAACCGAAACAGCGGA | 1.9
29 | GCTGCTAGGTCAACTGATGGTCAGCTTAAGCTCG | -0.0481
30 | GGAGCGAGGGCATTCGAGTTGATAGCATGGCGAT | -0.544
31 | CAAACTAGGTCACGAAAGGTCAAACTCGAATGAC | 4.28
32 | CCTTACGGATCACGAGGTTATAGCACGACGAGCG | 0.995
33 | TCAGACAGGTGAAGATAACTCAGGTACGCAGTCG | 0.4
34 | TAGCCTAGGTCATTGGCCCAGTATAGTACGCATC | -0.585
35 | ACTCGCAGGCCAAGGGTCACTCAAGATTAGTCCG | 0.673
36 | CAAACTAGGTCACGAAAGGTCGAAGTCGAATGAC | 1.66
37 | TCTCGGAGGACACGACGGTCAGAGCTTTCCAGAG | -0.599
38 | CCGAGTAGGTTATGGGGCATTCAAGCAACGGTGA | -0.114
39 | TTACCAACGTGAAGGTCGTTGATCCCTCTGTAGA | -0.198
40 | TCTATTAGTTGGAGGGCAACCGACGAGTCCGTTT | 0.176

Test system: RARb:RXRa (NR concentration 270 nM, RXRa partner concentration 90 nM)
Assay: as above
Outline: as §1

Row | Sequence | PBM binding z-score
41 | CGTACTAGGTCAAGGACAGTGAATCTCCGCACGC | 4
42 | AGAATGAGGTTATACGTAGATCAGGGAAGAAAGT | 1.54
43 | CCTTACGGGTCACTGACACGTTATAGCATTTGGA | 3.99
44 | CGAACTATGTCATTGACAGGACAGTGAATAGTAA | 0.614
45 | AGAACGAGGGCAATGAATTGATAGCACGGGTGGC | 2.01
46 | TCTTGTAGATCAAAGGTTAAGGAAGCCGAAGCCT | 2.11
47 | GCTCACGGGTCAAAGGTTATAGCATGAATAGAAT | 4.46
48 | ATCTCTAGGTAACAAGTTCTGTGAAAGAGAGGAC | 0.332
49 | GCTCGGAGGACAAGGTCAGAACTTTGTCCGTAGA | 3.2
50 | CCTTACGGATCACTGACAGGTTATAGCATTTGGA | 0.471
51 | ATACCAAGGTGATCGTGAGGTCGTTGGTACTAAC | 1.43
52 | ATCTCTAGGTAACAAGTTCAGTGACAGAGAGGAC | 1.81
53 | TAGCCTAGGTCATTTAGGGGCCAGTATAGAAAGC | 3.6
54 | CGTCCAAGGTCAATGCTAGTTCAGTGAAAGCATT | 5.1
55 | CCTACTGGGGCAAAAAGGTCATTGATGCCGATAA | 4.08
56 | ACAGACAGGTGAGTGAAGGTAACTAAGCTGGACG | 0.425
57 | CAAACTAGGTCAAGTTCAAAGTCGGTTTGTGCCA | 4.88
58 | CAAACTAGGTCAAGAGGTCATAGTCCGCTTCCCG | 5.19
59 | ACAGACAGTTGATGAAGGTAACTCAGGCTATCAT | 0.225
60 | ATCTCTAGGTAAAGATGGTTCAGTGAATGCAAAT | -0.00416

Row | Sequence | PBM binding z-score
61 | TCTAACAGGCCAGAGGGTCACTCAAGAGGTACGG | 2.27
62 | TCTGGCAGGCCAGAGGGTCACTCAAGAGGTACGG | 2.31
63 | ACGGACAGGTGAGTGAAGGTAACTCAGCTGGACG | 0.913
64 | CCTACTGTGCCACGAAAGGTCATTGATTCAGTGA | 3.96
65 | ATCGAAAGGCCGAGGTGAGTATAGAGAAAGGGAA | 1.53
66 | ATCGAAAGGTCGAGGTGCGTATAGAGAAAGGGAA | 3.98
67 | ACTATTAGTTGAGACGAGGGGAACCGATAGGTTG | 0.18
68 | TCTATTAGTTGATTAGGTCAACCGAAACAGCGGA | 2.73
69 | GCTGCTAGGTCAACTGATGGTCAGCTTAAGCTCG | 4.24
70 | GGAGCGAGGGCATTCGAGTTGATAGCATGGCGAT | 1.75
71 | CAAACTAGGTCACGAAAGGTCAAACTCGAATGAC | 5.84
72 | CCTTACGGATCACGAGGTTATAGCACGACGAGCG | 0.621
73 | TCAGACAGGTGAAGATAACTCAGGTACGCAGTCG | 1.1
74 | TAGCCTAGGTCATTGGCCCAGTATAGTACGCATC | 3.67
75 | ACTCGCAGGCCAAGGGTCACTCAAGATTAGTCCG | 3.6
76 | CAAACTAGGTCACGAAAGGTCGAAGTCGAATGAC | 4.86
77 | TCTCGGAGGACACGACGGTCAGAGCTTTCCAGAG | 1.91
78 | CCGAGTAGGTTATGGGGCATTCAAGCAACGGTGA | 1.08
79 | TTACCAACGTGAAGGTCGTTGATCCCTCTGTAGA | 0.811
80 | TCTATTAGTTGGAGGGCAACCGACGAGTCCGTTT | 1.35
